High-throughput results from PubChem.
RTF Ca sens act: cardiac RTF calcium sensitivity activators, primary screen, biochemical, IANBD-TnC fluorescence, EC20 calcium; IANBD-labeled TnC RTF fluorescence at EC20 calcium; 0% EC20 calcium, 100% full calcium; 340,000 compounds, 0.24% hits; AID 493008, 2010; activation, % at 7.2 µM;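 active = activation above the mean over all tested compounds plus 3 SD, cut at about 30% in these data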;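 also: rise in fluorescence read as greater calcium sensitivity of cardiac thin filaments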
Bcl-xL primary: inhibitors of human Bcl-xL, primary screen, biochemical, fluorescence polarization, HTS; GST-Bcl-xL / FITC-Bim BH3 peptide fluorescence polarization; inhibition, % at 10.9 µM; 320,000 compounds, 0.7% hits; AID 2129, 2009;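 active = inhibition above the mean of all tested compounds plus 3 SD, cutoff set per campaign, cut at about 30% in these data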;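 also: inhibitors lower millipolarization by displacing the labeled peptide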
Target sequence (Q07817 whole entry, looked up): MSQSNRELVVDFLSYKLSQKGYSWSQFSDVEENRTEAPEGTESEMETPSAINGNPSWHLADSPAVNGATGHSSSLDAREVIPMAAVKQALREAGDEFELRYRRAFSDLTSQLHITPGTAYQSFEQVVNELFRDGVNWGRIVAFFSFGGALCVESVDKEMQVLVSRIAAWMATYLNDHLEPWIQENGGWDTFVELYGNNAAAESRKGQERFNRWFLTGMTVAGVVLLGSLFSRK
RTF Ca sens inh: cardiac RTF calcium sensitivity inhibitors, primary screen, biochemical, IANBD-TnC fluorescence, EC70 calcium. inhibition, % at 7.15 µM. IANBD-labeled cardiac RTF, Ca2+ fluorescence. AID 493244, 2011. 340,000 compounds, 0.12% hits. Troponin I, cardiac muscle (Homo sapiens) + Troponin T, cardiac muscle (Homo sapiens) + …;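 active = inhibition above the mean inhibition of all tested compounds plus 3 SD, cut at about 17% in these data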;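 also: assay run at fixed EC70 calcium of 1.6 mM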
E coli Lon inh: inhibitors of E. coli Lon protease, primary screen, biochemical, fluorescence polarization | AID 602123, 2011 | inhibition, % at 7.94 µM | P0A9M0 | 360,000 compounds, 0.42% hits | purified E. coli Lon protease; in the data active = inhibition above about 13%, passing the limit was not always enough
GLD-1 RNA inh: GLD-1/TGE RNA complex disruptors, primary screen, biochemical, fluorescence polarization | Female germline-specific tumor suppressor gld-1 (Caenorhabditis elegans), Q17339 | purified GLD-1 + fluorescein TGE RNA | 320,000 compounds, 0.44% hits | inhibition, % at 5.96 µM | AID 2280, 2010;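 active = percent inhibition above a per-plate cutoff, the plate mean of test compounds plus 3 SD, cut at about 30% in these data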
Target sequence (Q17339 whole entry, looked up): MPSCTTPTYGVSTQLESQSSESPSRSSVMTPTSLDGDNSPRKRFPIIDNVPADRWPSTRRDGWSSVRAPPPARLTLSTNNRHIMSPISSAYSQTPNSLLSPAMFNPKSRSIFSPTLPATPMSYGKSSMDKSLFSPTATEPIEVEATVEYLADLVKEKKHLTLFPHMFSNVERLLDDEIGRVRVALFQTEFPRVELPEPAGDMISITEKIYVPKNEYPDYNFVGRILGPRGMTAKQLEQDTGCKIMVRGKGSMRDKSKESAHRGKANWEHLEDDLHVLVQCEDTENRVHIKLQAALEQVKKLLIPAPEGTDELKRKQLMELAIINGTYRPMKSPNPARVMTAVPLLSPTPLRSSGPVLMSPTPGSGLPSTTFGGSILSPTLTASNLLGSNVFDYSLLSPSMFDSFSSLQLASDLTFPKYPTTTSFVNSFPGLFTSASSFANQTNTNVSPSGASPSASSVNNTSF
Numbers stand for hits; 0 = inactive; - = no result given; ! = not active in a repeat. Only some compounds are listed: those with a hit (about 1.2% of all), similar ones and a draw of the others.

SMILES | RTF Ca sens act | Bcl-xL primary | RTF Ca sens inh | E coli Lon inh | GLD-1 RNA inh
Cc1cccc(CSc2nc3c(c(-c4cccs4)c2C#N)CN(C)CC3)c1 | 0 | 33.5 | 0 | 0 | 0
CCOC(=O)C1Nc2ccc(Br)cc2C2C=CCC12 (stereo not given) | 0 | 0 | 0 | 0 | 0
COc1ccc(OC)c(N(CC(=O)NCc2ccccn2)S(C)(=O)=O)c1 | 0 | 0 | 0 | 31 | 0
CCOc1ccc(C2C=C(c3ccccc3)Nc3ncnn32)cc1 (stereo not given) | - | 45.8 | - | - | 37.5
Cc1ccc(C2C(C#N)=C(N)SC(N)=C2C#N)cc1 | 40.9 | - | 0 | 0 | -
O=C(c1ccco1)N1CCN(Cc2c(F)cccc2Cl)CC1 | 0 | 0 | 0 | 0 | 0
COc1ccc(C(=O)NC2CCN(Cc3ccccc3)C2)cc1S(=O)(=O)N1CCOCC1 (stereo not given) | 0 | 0 | 0 | 0 | 0
CSc1ncccc1C(=O)N1CCN(S(=O)(=O)c2ccc(F)cc2)CC1 | 0 | 0 | 0 | 0 | 0
COc1cccc(CN(C)CC(=O)Nc2cc3oc4ccccc4c3cc2OC)c1 | 0 | 0 | 0 | 0 | 0
Cc1ccc(C)c(-n2cc(CNCCc3cnccn3)c(-c3ccccc3)n2)c1 | 0 | 0 | 0 | 38.6 | 0
Cc1ccc2[nH]c3c(c2c1)CN(C(=O)CN1CCN(C(=O)c2ccco2)CC1)CC3 | - | 48 | - | - | 32
O=C(CN1C(=O)c2ccccc2C1=O)c1ccccc1 | 0 | 0 | 0 | 0 | 0
Nc1c(C(=O)O)nnn1Cc1ccccc1 | 0 | 0 | 0 | 0 | 0
Cc1cccc(NC(=O)NNS(=O)(=O)c2ccc(F)cc2)c1 | 0 | 0 | 0 | 0 | 0
COc1ccc(C2=CC(c3ccc(OC)c(OC)c3)n3nnnc3N2)c(OC)c1 (stereo not given) | 0 | 0 | 0 | 0 | 0
COc1ccc2c(c1)OC[C@H]1[C@H]2N2C(=O)CN(Cc3ccc(C)cc3)C(=O)[C@@]2(C)[C@H]1c1ccccc1 | 0 | 0 | 0 | 0 | 0
CCc1ccc(S(=O)(=O)NCCc2cn3ccccc3n2)s1 | 0 | 0 | 0 | 0 | 0
N=c1c(C(=O)NCc2ccco2)cc2c(=O)n3ccccc3nc2n1Cc1ccccc1 | 0 | 38 | 0 | 0 | 0
NC(=O)c1ccsc1NC(=O)COc1ccccc1 | 0 | 47.4 | 0 | 0 | 0
CCN(CC)c1ccc(/C=C(/C#N)C(=O)NC(C)C)o1 | 71.5 | 0 | 0 | 0 | 0
COc1ccc(CCNC(=O)CN2C(=O)CSc3ccc(S(=O)(=O)N4CCOCC4)cc32)cc1OC | 0 | 0 | 0 | 0 | 0
CN(C)c1ccc2c(c1)OC(N)=C(C#N)C2c1cccc(F)c1 (stereo not given) | 72.8 | 0 | 0 | 0 | 0
COc1cc(-c2n[nH]c(=S)n2C(C)c2ccccc2)cc(OC)c1OC (stereo not given) | 0 | 0 | 0 | 0 | 0
CCCCn1c(O)c(N=NC(=O)c2ccco2)c2ccccc21 | 0 | 0 | 0 | 0 | 0
c1coc(CNC2CCCCC2)c1 | 0 | 0 | 0 | 0 | 0
SMILES | RTF Ca sens act | Bcl-xL primary | RTF Ca sens inh | E coli Lon inh | GLD-1 RNA inh
Cc1c(OCC(=O)NCc2ccccn2)ccc2c(-c3ccccc3)cc(=O)oc12 | 0 | 0 | 0 | 0 | 0
Cc1cc(/C=C2\SC(=S)N(Cc3ccco3)C2=O)c(C)n1-c1cccnc1 | 89 | - | 0 | 0 | -
O=C(Nc1ccc2nc3ccccc3nc2c1)c1ccc(Br)cc1 | 0 | 0 | 0 | 0 | 0
Cc1cccn2c(=O)c3cc(C(=O)NCc4ccco4)c(=N)n(CCc4ccccc4)c3nc12 | 0 | 33 | 0 | 0 | 0
Cc1nn(C)c(C)c1S(=O)(=O)N(CC(=O)Nc1ccc2c(c1)OCO2)c1ccc(C(C)C)cc1 | 0 | 0 | 0 | 16 | 0
CC(=O)N1CC=C2C(C#N)=C(N)C(C#N)(C#N)C(C)C2C1 (stereo not given) | 0 | 0 | 0 | 0 | 0
CCOc1ccc2nc(SCC(=O)N3c4ccccc4Sc4ccccc43)c(C#N)cc2c1 | 0 | 54.8 | 0 | 0 | 47.7
O=C(Nn1c(O)c(C=C2N=c3ccccc3=N2)sc1=S)c1ccccc1 | 0 | 0 | 0 | 0 | 0
O=C(O)c1cc(-c2ccco2)nc2ccc(Br)cc12 | 0 | 96! | 0 | 0 | 68!
Cc1ccc(Nc2nc(Cl)nc(NC3CCCCC3)n2)cc1 | 0 | 0 | 0 | 0 | 0
CC(C)C[C@H]1C(=O)N2CCC[C@H]2[C@]2(O)O[C@](NC(=O)[C@@H]3C=C4c5cccc6[nH]c(Br)c(c56)CC4N(C)C3)(C(C)C)C(=O)N12 (stereo not given in full) | 0 | 87 | 0 | 0 | 95
O=C(NC(Cc1ccccc1)C(=O)O)/C(=C/c1ccco1)NC(=O)c1cccc(Br)c1 (stereo not given) | 0 | 37 | 0 | 0 | 0
CCc1nc2ccc(C(=O)NCCc3ccc(OC)c(OC)c3)cc2nc1CC | 0 | 0 | 0 | 0 | 0
O=C(CS(=O)(=O)c1ccccc1)Nc1ccc(S(=O)(=O)Nc2ncccn2)cc1 | 0 | 0 | 0 | 0 | 0
O=C1NC(=Nc2ccc(Cl)cc2)/C(=C/c2ccco2)S1 | 0 | 59 | 0 | 0 | 0
CCOC(=O)C1=C(C)OC(N)=C(C#N)C1c1cc2cc(C)ccc2nc1N1CCCCC1 (stereo not given) | 0 | 33 | 0 | 0 | 0
CCCNC(=O)C(=O)N/N=C/c1cccs1 | 0 | 0 | 0 | 0 | 0
Cc1cccc(N2C(=O)C(O)=C(C(=O)c3cccs3)C2c2ccc(C(C)C)cc2)n1 (stereo not given) | 0 | 0 | 0 | 0 | 0
Cc1c(Cl)cccc1Nc1nc(NCCO)c2ccccc2n1 | 0 | 0 | 0 | 0 | 0
CC12CCC(=O)N1C(C(=O)OCC(=O)Nc1sccc1C#N)CS2 (stereo not given) | 0 | 40.2 | 0 | 0 | 0
COc1ccc(C)cc1NC(=O)CC1COc2ccccc2O1 (stereo not given) | 67.1 | 0 | 0 | 0 | 0
Cc1nc([N+](=O)[O-])cn1Cc1cccc2ccccc12 | 0 | 0 | 0 | 0 | 0
COc1ccc(CN2C(=NC(=O)c3ccccc3)SC3CS(=O)(=O)CC32)cc1OC (stereo not given) | 0 | 0 | 0 | 0 | 0
COc1cc2c(cc1OC)[C@@H]1Cc3cc4c(cc3[C@H](C2)N1C)OCO4 | 0 | 0 | 0 | 0 | 0
CCOc1ccc(C2C(C(=O)/C=C/c3ccco3)=C(O)C(=O)N2CCN2CCOCC2)cc1OC (stereo not given) | 0 | 34 | 0 | 0 | 0
SMILES | RTF Ca sens act | Bcl-xL primary | RTF Ca sens inh | E coli Lon inh | GLD-1 RNA inh
CCCCNC(=S)Nc1ccc(OC)nc1 | 0 | 56.0 | 0 | 0 | 49.5
Brc1ccc(C2Nc3cccc4cccc(c34)N2)o1 | 0 | 50.8 | 0 | 0 | 0
CSc1nc2ccc(NC(=O)NC(=O)c3c(F)cccc3F)cc2s1 | 0 | 0 | 0 | 0 | 0
CCCOc1ccccc1-c1nc2c([nH]1)c(=O)[nH]c(=O)n2C | 0 | 35 | 0 | 0 | 0
Cc1cc(S(=O)(=O)n2[nH]c(=O)c(CCO)c2C)c(Cl)cc1Cl | 0 | 67 | 0 | 0 | 0
CC(=O)Nc1ccc2c3c(cccc13)C(=O)N(c1ccccc1)C2=O | 0 | 0 | 0 | 0 | 0
CC(C)Oc1ccc(CN2CCCC(CO)(Cc3ccc(F)cc3)C2)cc1 (stereo not given) | 0 | 36 | 0 | 0 | 0
N#CC1=C(N)C(C#N)(C#N)[C@H](c2ccoc2)[C@H]2CN(Cc3ccccc3)CC=C12 | 31.1 | 114.1 | 0 | 0 | 74.8
